{"source": "PubChem BioAssay (EPA / NIEHS)", "key": {"[1]": {"experiment": "CEETOX_H295R_PROG_noMTC: CeeTox H295R High-throughput Steroidogenesis Assay for Progesterone (PROG), maximum tolerated concentration (MTC) filtered results only (AID 2283920; active = hit-call score of the fitted dose curve at least 0.9, where 1 is the maximum; inactive = score below 0.9)", "settings": "actives raise or lower the signal", "procedure,_shortened": "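H295R human adrenal cells were prestimulated 48 h with 10 uM forskolin, then exposed 48 h to test chemical (0.1% DMSO final). Progesterone in medium was quantified by HPLC-MS/MS; bidirectional fitting versus DMSO, concentrations not MTC-filtered.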"}, "[2]": {"biological_target": "Thyroid hormone receptor alpha (Rattus norvegicus) + Thyroid hormone receptor beta (Rattus norvegicus) (UniProt P18113+P63059)", "sequence (P63059 whole entry, looked up)": "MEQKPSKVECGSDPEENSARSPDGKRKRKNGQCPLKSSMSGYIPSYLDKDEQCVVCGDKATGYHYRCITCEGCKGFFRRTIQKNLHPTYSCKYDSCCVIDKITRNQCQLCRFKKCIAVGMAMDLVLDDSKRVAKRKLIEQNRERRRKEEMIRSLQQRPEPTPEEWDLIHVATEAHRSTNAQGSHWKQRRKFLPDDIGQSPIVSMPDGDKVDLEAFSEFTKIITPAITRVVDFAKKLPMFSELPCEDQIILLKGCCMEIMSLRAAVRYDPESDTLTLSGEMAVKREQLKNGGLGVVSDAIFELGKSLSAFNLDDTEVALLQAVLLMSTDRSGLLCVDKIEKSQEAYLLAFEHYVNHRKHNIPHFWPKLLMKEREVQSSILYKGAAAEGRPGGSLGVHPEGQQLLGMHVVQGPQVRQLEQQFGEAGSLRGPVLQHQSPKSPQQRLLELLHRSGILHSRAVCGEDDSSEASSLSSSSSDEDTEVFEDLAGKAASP", "sequence (P18113 whole entry, looked up)": "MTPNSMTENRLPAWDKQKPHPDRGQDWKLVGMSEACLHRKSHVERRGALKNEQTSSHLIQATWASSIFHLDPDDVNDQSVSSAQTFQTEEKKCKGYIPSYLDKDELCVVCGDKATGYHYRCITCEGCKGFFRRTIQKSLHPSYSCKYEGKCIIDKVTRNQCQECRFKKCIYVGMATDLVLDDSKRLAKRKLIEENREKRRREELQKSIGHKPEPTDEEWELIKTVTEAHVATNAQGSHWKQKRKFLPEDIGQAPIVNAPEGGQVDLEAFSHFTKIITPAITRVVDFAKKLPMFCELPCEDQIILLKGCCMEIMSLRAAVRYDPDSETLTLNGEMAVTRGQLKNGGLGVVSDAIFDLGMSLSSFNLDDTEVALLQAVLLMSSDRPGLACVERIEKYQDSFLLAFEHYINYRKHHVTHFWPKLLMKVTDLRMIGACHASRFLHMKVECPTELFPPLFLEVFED", "experiment": "TOX21_TR_LUC_GH3_Agonist_Followup: Tox21 GH3 Thyroid Hormone Receptor Agonism Luciferase Follow-Up Assay (AID 2283939)", "protocol": "TOX21_TR_LUC_GH3_Agonist_Followup is a secondary assay for specificity for the TOX21_TR_LUC_GH3_Agonist assay. TOX21_TR_LUC_GH3_Agonist_Followup is a cell-based, single-readout assay that uses GH3, a rat pituitary gland cell line, with measurements taken at 28 hours after chemical dosing in a 1536-well plate.TOX21_TR_LUC_GH3_Agonist_Followup is one of one assay component(s) measured or calculated from the TOX21_TR_LUC_GH3_Agonist_Followup assay. It is designed to make measurements of luciferase induction, a form of inducible reporter, as detected with bioluminescence signals by […] technology.Data from the assay component TOX21_TR_LUC_GH3_Agonist_Followup was analyzed into 1 assay endpoint. This assay endpoint, TOX21_TR_LUC_GH3_Agonist_Followup, was analyzed in the positive analysis fitting direction relative to DMSO as the negative control and baseline of activity. Using a type of inducible reporter, gain-of-signal activity can be used to understand changes in the reporter gene as they relate to the gene THRA and THRB in the GH3 cell line using a luciferase reporter. Furthermore, this assay endpoint can be referred to as a primary readout, because the performed assay has only produced 1 assay endpoint. This assay endpoint is designated followup because it was a confirmatory screen following the primary qHTS assay.\nCell Media Required: Growth (90% DMEM/F-12, 10% Fetal Bovine Calf Serum, 100U/ml Penicillin, 100 ug/ml Streptomycin), Assay (10ng/mL sodium selenite, 10 ug/mL humanapo-transferrin, 10 uM ethanolamine, 10 ug/mL insulin, 500 ug/mL bovine serum albumin (BSA))Assay Protocol: Cells were seeded at 1,500/well in 5 uL (agonist mode) and 4 uL (antagonist mode) of the assay medium in 1,536-well white/solid plates (Greiner Bio-One North America) using a Multi drop Combi (Thermo Fisher Scientific) dispenser. Chemical samples were serially diluted in DMSO, yielding 15 concentrations for testing. […]"}, "[3]": {"experiment": "TOX21_PR_BLA_Followup_Agonist_viability: Viability Assessment in the Tox21 HEK293 Progesterone Receptor (PR) Agonism Beta-lactamase Follow-Up Assay (AID 2283935);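 also: signal loss means lower viability so actives are cytotoxic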", "procedure,_shortened": "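Multiplexed viability counter-screen: ATP-coupled luciferase signal measured after 30 min at room temperature, following 16 hr compound treatment of PR-UAS-bla HEK293T cells grown in charcoal-stripped serum.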"}, "[4]": {"experiment": "TOX21_PR_BLA_Followup_Antagonist_viability: Viability Assessment in the Tox21 HEK293 Progesterone Receptor (PR) Antagonism Beta-lactamase Follow-Up Assay (AID 2283936)", "procedure,_shortened": "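PR-UAS-bla HEK293T cells (3,000/well, 2% charcoal-stripped FBS) given compound plus R5020 agonist, 16 h at 37C. CellTiter-Glo added after bla read, 30 min at room temperature; luminescence loss indicates cytotoxicity.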"}, "[5]": {"biological_target": "PGR (gene 5241) (UniProt P06401)", "sequence (P06401 whole entry, looked up)": "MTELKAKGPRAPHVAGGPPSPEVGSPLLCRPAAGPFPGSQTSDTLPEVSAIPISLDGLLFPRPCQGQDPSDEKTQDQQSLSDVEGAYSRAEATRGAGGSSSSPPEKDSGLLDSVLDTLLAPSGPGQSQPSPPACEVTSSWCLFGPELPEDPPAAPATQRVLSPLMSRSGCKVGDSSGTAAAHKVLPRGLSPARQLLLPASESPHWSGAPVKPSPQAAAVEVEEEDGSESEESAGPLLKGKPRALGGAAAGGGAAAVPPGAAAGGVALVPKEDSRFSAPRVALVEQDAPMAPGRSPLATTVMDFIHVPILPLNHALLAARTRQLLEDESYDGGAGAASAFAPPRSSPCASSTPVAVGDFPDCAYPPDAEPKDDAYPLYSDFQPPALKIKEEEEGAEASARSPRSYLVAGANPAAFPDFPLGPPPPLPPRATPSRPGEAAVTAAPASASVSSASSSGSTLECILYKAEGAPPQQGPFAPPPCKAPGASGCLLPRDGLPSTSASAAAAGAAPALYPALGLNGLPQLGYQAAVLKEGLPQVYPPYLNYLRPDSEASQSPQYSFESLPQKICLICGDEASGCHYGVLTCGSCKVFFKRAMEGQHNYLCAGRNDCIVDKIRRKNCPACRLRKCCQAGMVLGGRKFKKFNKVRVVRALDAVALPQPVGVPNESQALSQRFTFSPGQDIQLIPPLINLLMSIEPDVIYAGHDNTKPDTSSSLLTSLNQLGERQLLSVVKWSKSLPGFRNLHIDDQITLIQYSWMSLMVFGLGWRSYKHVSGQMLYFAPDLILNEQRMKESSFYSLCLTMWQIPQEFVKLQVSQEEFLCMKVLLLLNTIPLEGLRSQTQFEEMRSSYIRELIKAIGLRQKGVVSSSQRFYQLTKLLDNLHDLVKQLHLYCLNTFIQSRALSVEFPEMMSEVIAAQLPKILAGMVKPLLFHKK", "experiment": "TOX21_PR_LUC_Followup_Antagonist: Tox21 HEK293 Progesterone Receptor (PR) Antagonism Luciferase Follow-Up Assay (AID 2283938);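 also: curve fitted upward as signal gain over DMSO baseline despite antagonist label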", "procedure,_shortened": "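Luminescence from ONE-Glo was measured 30 min after reagent addition, following 16 h exposure of HEK293-PR-A-luc cells (3,000/well, plated 5 h earlier) to DMSO-dissolved compounds at 37C; DMSO served as baseline.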"}, "[6]": {"biological_target": "PGR (gene 5241) (UniProt P06401)", "experiment": "TOX21_PR_BLA_Followup_Agonist_ratio: Tox21 HEK293 Progesterone Receptor (PR) Agonism Beta-lactamase Follow-Up Assay, Ratio (AID 2283933)", "protocol": "TOX21_PR_BLA_Followup is a secondary assay for specificity for the TOX21_PR_BLA_Agonist assay. To differentiate true PR agonists from cytotoxic substances, this follow up assay is multiplexed with a cell viability assay. The compounds were also tested for auto fluorescence that may interfere with the biological target readout resulting in potential false positives and/or negatives. To identify the compounds that stimulate PR signaling, a PR-UAS-bla GripTite cell line i.e. PR-UAS-bla HEK293T (Invitrogen, Carlsbad, CA, USA) containing a beta-lactamase reporter gene under the control of an UAS response element was used to screen Tox21 10K compound library. The cytotoxicity of the Tox21 compound library against the PR-bla cell line was tested in parallel by measuring the cell viability using CellTiter-Glo assay in the same wells. TOX21_PR_BLA_Followup_Agonist_ratio is an assay readout measuring reporter gene via receptor activity and designed using inducible reporter (beta lactamase induction) detected with GAL4 b-lactamase reporter gene. The signal is derived from the ratio of cleaved (ch2) to uncleaved (ch1) reporter gene substrate used as the measure of target activity.Data from the assay component TOX21_PR_BLA_Followup_Agonist_ratio was analyzed into 1 assay endpoint. This assay endpoint, TOX21_PR_BLA_Followup_Agonist_ratio, was analyzed in the positive analysis fitting direction relative to DMSO as the negative control and baseline of activity. […] Furthermore, this assay endpoint can be referred to as a primary readout, because this assay has produced multiple assay endpoints where this one serves a reporter gene function. […]\nAssay Protocol: PR-UAS-bla HEK 293T cells were dispensed at 3,000 cells/5 uL of assay medium containing 2% charcoal stripped FBS per well into black wall/clear-bottom 1536-well plates using a Multidrop Combi (ThermoFisher Scientific, Waltham, MA) dispenser. […] After the plates were incubated at room temperature for 2 hours, fluorescence intensity was measured by an Envision plate reader (PerkinElmer, Shelton, CT)."}, "[7]": {"biological_target": "PGR (gene 5241) (UniProt P06401)", "experiment": "TOX21_PR_BLA_Followup_Antagonist_ratio: Tox21 HEK293 Progesterone Receptor (PR) Antagonism Beta-lactamase Follow-Up Assay, Ratio (AID 2283934)", "procedure,_shortened": "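Antagonist mode used 1 nM R5020 (final) as agonist on a beta-lactamase reporter line in HEK293T cells. Activity was taken from the substrate cleavage ratio after 16 hr exposure.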"}, "[8]": {"biological_target": "PGR (gene 5241) (UniProt P06401)", "experiment": "TOX21_PR_LUC_Followup_Agonist: Tox21 HEK293 Progesterone Receptor (PR) Agonism Luciferase Follow-Up Assay (AID 2283937; active = hit-call score of the fitted dose curve at least 0.9, where 1 is the maximum; inactive = score below 0.9)", "procedure,_shortened": "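Agonist mode: reporter cells carrying PR-A and luciferase are treated 16 h with test compounds at 37C. Luciferase induction is measured by luminescence and fitted upward against DMSO.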"}, "[9]": {"experiment": "CEETOX_H295R_ESTRADIOL_noMTC: CeeTox H295R High-throughput Steroidogenesis Assay for Estradiol, maximum tolerated concentration (MTC) filtered results only (AID 2283919; active = hit-call score of the fitted dose curve at least 0.9, where 1 is the maximum; inactive = score below 0.9)", "settings": "actives raise or lower the signal", "procedure,_shortened": "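H295R human adrenal cells pre-stimulated 48 h with 10 uM forskolin, then exposed 48 h to chemical (0.1% DMSO final). Estradiol in medium measured by HPLC-MS/MS after MTBE extraction and dansyl derivatization; bidirectional fit versus DMSO, concentrations not MTT-filtered.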"}, "[10]": {"experiment": "CEETOX_H295R_ESTRONE_noMTC: CeeTox H295R High-throughput Steroidogenesis Assay for Estrone, maximum tolerated concentration (MTC) filtered results only (AID 2283921; active = hit-call score of the fitted dose curve at least 0.9, where 1 is the maximum; inactive = score below 0.9)", "settings": "actives raise or lower the signal", "protocol": "CEETOX_H295R is a cell-based, multiplexed-readout assay that uses H295R, a human adrenal gland cell line, with measurements taken at 48 hours after chemical dosing in a 96-well plate.CEETOX_H295R_ESTRONE_noMTC is one of 12 assay component(s) measured or calculated from the CEETOX_H295R assay (11 hormones and 1 viability assay). It is designed to make measurements of hormone induction, a form of inducible reporter, as detected with absorbance signals by HPLC-MS-MS technology. The concentrations for these components have not been pre-filtered for the maximum tolerated concentration (MTC) based on the MTT assay (_noMTC).Data from the assay component CEETOX_H295R_ESTRONE_noMTC was analyzed into 1 assay endpoint. This assay endpoint, CEETOX_H295R_ESTRONE_noMTC, was analyzed with bidirectional fitting relative to DMSO as the negative control and baseline of activity. […]\nCell culture and media preparation procedures were conducted in accordance with OECD Test No. 456 guidelines, with minor modifications. […] For steroid quantification, media samples were shipped to OpAns, LLC (Durham, NC) on dry ice, and samples were thawed to room temperature prior to liquid-liquid extraction. […] Steroid hormones were separated by HPLC, eluted using a reverse phase C18 gradient with electrospray positive ionization, followed by quantification by tandem mass spectrometry (MS/MS). […]"}}, "note": "Records with an inconclusive call do not appear. Activity calls are given as the source filed them. The calls were made as follows, unless noted: active = hit-call score of the fitted dose curve at least 0.9, where 1 is the maximum; inconclusive = response in the unintended direction; inactive = score below 0.9."}
{"smiles": "CCCCC(CC)COC(=O)c1ccccc1C(=O)O", "note": "(centres undefined)", "values": [{"measurement": "outcome", "setting": "[1]", "value": "inactive"}]}
{"smiles": "COC(=O)c1ccc(I)cc1S(=O)(=O)NC(=O)Nc1nc(C)nc(OC)n1", "values": [{"measurement": "outcome", "setting": "[2]", "value": "inactive"}]}
{"smiles": "C[C@]12C[C@H](O)[C@H]3[C@@H](CCC4=CC(=O)CC[C@@]43C)[C@@H]1CC[C@@H]2C(=O)CO", "values": [{"measurement": "outcome", "setting": "[3]", "value": "inactive"}, {"measurement": "outcome", "setting": "[4]", "value": "inactive"}, {"measurement": "outcome", "setting": "[5]", "value": "inactive"}]}
{"smiles": "C[C@]12CC[C@@H]3c4ccc(O)cc4C[C@@H](CCCCCCCCCS(=O)CCCC(F)(F)C(F)(F)F)[C@H]3[C@@H]1CC[C@@H]2O", "note": "(some centres undefined)", "values": [{"measurement": "outcome", "setting": "[6]", "value": "inactive"}, {"measurement": "AC50", "setting": "[7]", "value": "4.06 µM (active)"}, {"measurement": "outcome", "setting": "[8]", "value": "inactive"}, {"measurement": "AC50", "setting": "[5]", "value": "5.78 µM (active)"}]}
{"smiles": "CCNc1nc(N)nc(Cl)n1", "values": [{"measurement": "outcome", "setting": "[2]", "value": "inactive"}]}
{"smiles": "CC(C)(c1ccc(O)cc1)c1ccc(O)cc1", "values": [{"measurement": "outcome", "setting": "[6]", "value": "inactive"}, {"measurement": "AC50", "setting": "[7]", "value": "32.9 µM (active)"}, {"measurement": "outcome", "setting": "[3]", "value": "inactive"}, {"measurement": "outcome", "setting": "[4]", "value": "inactive"}, {"measurement": "outcome", "setting": "[8]", "value": "inactive"}, {"measurement": "AC50", "setting": "[5]", "value": "33.3 µM (active)"}]}
{"smiles": "COC(=O)c1ccccc1C(=O)O", "values": [{"measurement": "outcome", "setting": "[9]", "value": "inactive"}, {"measurement": "outcome", "setting": "[1]", "value": "inactive"}, {"measurement": "outcome", "setting": "[10]", "value": "inactive"}]}
{"smiles": "O=C(c1ccc(O)cc1O)c1ccc(O)cc1O", "values": [{"measurement": "outcome", "setting": "[6]", "value": "inactive"}, {"measurement": "AC50", "setting": "[7]", "value": "58.1 µM (active)"}, {"measurement": "outcome", "setting": "[4]", "value": "inactive"}, {"measurement": "outcome", "setting": "[8]", "value": "inactive"}, {"measurement": "AC50", "setting": "[5]", "value": "68.3 µM (active)"}]}
{"smiles": "CC(C)CCCCCCc1ccc(O)cc1", "values": [{"measurement": "outcome", "setting": "[7]", "value": "inactive"}, {"measurement": "outcome", "setting": "[3]", "value": "inactive"}, {"measurement": "outcome", "setting": "[4]", "value": "inactive"}, {"measurement": "outcome", "setting": "[5]", "value": "inactive"}]}
{"smiles": "CCCN(CCC)C(=O)SCC", "values": [{"measurement": "outcome", "setting": "[2]", "value": "inactive"}]}
